These results are taken from PubChem BioAssay (NCI).

Values joined by “and” are separate entries in the source; they are usually repeats but may differ in a detail not shown here. Equal entries are not always repeated. Compounds without any hit were thinned out: in the full panel of roughly 83,000, 20% have a hit.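 Cells were grown in 96-well plates and exposed to the test compound at a single concentration for 48 hours; results are reported as percent growth, with values below 10 considered active.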 Values without a mark were called inactive. Active and inactive are the calls of the source.

The assay has as its system MDA-MB-468 breast. Put plainly: NCI-60 one-dose screen, 48 h (100 = growth as untreated, 0 = no growth, -100 = all killed). Conditions: 10 µM unless noted.
With `Cc1ccc(NC(=O)N[C@@H](Cc2cc(F)cc(F)c2)C(=O)NC2C(=O)N3CCC[C@H]3C(=O)N3CCCC[C@H]3C(=O)N[C@@H](C)C(=O)N3C[C@H](C)C[C@H]3C(=O)O[C@H]2C)c(F)c1` (stereo partly drawn), the growth was -12.1% (active).
For `O=C(CCCCC(=O)Nc1ccc2c(c1)/C(=C/c1ccc[nH]1)C(=O)N2)NO` the value was 49%.
Regarding `C=C1c2nc3ccccc3n2C=C(c2cccc(Cl)c2)N1Cc1ccc(OC)cc1`, the growth was 32%.
The figure for `CN1C(=O)N(C)C2C1NN=c1s/c(=C\c3ccccc3)c(=O)n12` (stereo not drawn) is 23.8%; for `COc1cc2c(-c3cc4c(cc3CNCCc3ccc5c(c3)OCO5)OCO4)cccc2c(OC)c1O` it is -8.75% (active); for `Cc1cccc2c3c(sc12)C(c1ccc(F)cc1)C(C#N)=C(/N=C/c1ccc(Cl)cc1)O3` (stereo not drawn) it is 36.2%.
For `O=C(Oc1ccc2c(c1)sc1nc(-c3ccccc3)[nH]c(=O)c12)C(F)(F)F` the value was 37.9%; for `CC(=O)Nc1cc(S(=O)(=O)O)cc2cc(S(=O)(=O)O)c(N=Nc3ccccc3)c(O)c12`, 93.5% and 101%; for `O=C(CCN1C(=O)/C(=C/c2ccc(O)cc2)SC1=S)Nc1ccccc1`, 100%.
For the molecule `CN1C(=O)C2(NN=C(c3cccc4ccccc34)S2)c2ccccc21` (stereo not drawn), the growth is 32.4%.
In the case of `O=C1C(=O)N(Cc2ccc(-c3ccccc3)cc2)c2ccc(OC(F)(F)F)cc21`, the growth was 25%.
The figure for `CCOC(=O)CCCC(=O)OCC` is 116%; for `C1CCN(c2nc(N3CCCCC3)nc(N3CCOCC3)n2)CC1` it is 107%.
